Shown is part of a subset that was picked to be rich in hits.
IDE exosite FP – exo-site inhibitors of human insulin-degrading enzyme. P14735. purified IDE, FL-6b probe fluorescence polarization; hits give low values. z-score at 20 µM. hit rate 6.3% among 17,000;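 active = z-score of -3 or lower, meaning strong loss of probe binding signal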;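 also: His-tagged human IDE residues 42-1019 made in E. coli with 30 nM FL-6b probe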
Target sequence (P14735 42-1019 limits assumed): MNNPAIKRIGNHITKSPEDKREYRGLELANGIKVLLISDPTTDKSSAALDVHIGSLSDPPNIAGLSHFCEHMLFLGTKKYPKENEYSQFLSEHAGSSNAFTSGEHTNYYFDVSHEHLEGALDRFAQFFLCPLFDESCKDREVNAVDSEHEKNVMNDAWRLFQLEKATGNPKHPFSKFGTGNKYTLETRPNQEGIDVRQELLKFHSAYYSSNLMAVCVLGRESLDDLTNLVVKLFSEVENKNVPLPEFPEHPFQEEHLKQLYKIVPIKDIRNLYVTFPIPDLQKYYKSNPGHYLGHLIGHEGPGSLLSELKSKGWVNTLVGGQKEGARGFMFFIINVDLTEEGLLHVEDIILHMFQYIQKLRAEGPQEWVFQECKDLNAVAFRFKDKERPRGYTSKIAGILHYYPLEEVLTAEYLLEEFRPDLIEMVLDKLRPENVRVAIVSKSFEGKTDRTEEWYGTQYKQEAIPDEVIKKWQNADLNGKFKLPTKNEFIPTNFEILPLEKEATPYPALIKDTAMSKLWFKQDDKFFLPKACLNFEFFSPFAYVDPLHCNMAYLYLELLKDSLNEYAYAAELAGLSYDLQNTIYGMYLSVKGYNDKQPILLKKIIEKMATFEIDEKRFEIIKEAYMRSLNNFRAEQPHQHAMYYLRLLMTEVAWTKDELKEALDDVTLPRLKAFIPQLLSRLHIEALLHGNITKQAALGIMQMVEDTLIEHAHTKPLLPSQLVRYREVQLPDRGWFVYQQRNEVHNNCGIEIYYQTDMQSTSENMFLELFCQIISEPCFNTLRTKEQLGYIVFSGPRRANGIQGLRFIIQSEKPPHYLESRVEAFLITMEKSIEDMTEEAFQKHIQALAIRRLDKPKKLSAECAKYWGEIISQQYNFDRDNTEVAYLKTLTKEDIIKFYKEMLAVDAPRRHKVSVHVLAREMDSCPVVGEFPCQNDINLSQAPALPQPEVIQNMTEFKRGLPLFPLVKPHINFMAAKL
A number is an active result; - = inactive.

SMILES	IDE exosite FP
CCCC#Cc1ccc([C@@H]2[C@@H](CO)N3C(=O)CN(S(=O)(=O)Cc4ccccc4)C[C@H]23)cc1	-
CCCNC(=O)N1CCC2(CC1)CN(Cc1cccc(OC)c1)[C@H](CO)c1[nH]c3cc(OC)ccc3c12	-4.6
CCCC#Cc1ccc([C@@H]2[C@@H](CO)N3CCCCN(CCC)C[C@@H]23)cc1	-
O=C(NC1CCCC1)[C@@H]1[C@@H](CO)[C@@H]2Cn3c(cccc3=O)[C@@H]2N1CCc1ccccc1	-
CC(=O)NC[C@H]1[C@@H](c2ccc(C#CC(C)C)cc2)[C@@H](CO)N1C(=O)C1CC1	-
COCCNC(=O)C[C@@H]1CC[C@@H]2[C@H](COC[C@H](O)CN2C(=O)c2cc(Cl)cc(Cl)c2)O1	-
N#C[C@H]1[C@@H](c2ccc(C#CC3CC3)cc2)[C@@H](CO)N1S(=O)(=O)c1ccccc1	-
Cc1cccc(S(=O)(=O)N2CCCCN3[C@H](C2)[C@H](c2ccc(-c4cccnc4)cc2)[C@@H]3CO)c1	-
CN(C)CC(=O)N[C@H]1CC[C@H](CCNC(=O)C2CCC2)O[C@H]1CO	-
O=C(c1ccncc1)N1CC(=O)N2[C@H](CO)[C@H](c3ccc(-c4ccccc4F)cc3)[C@H]2C1	-4.8
CN1CCCCN2[C@@H](CO)[C@@H](c3ccc(C#Cc4ccccc4F)cc3)[C@@H]2C1	-5
CN(C)C(=O)c1ccc(-c2ccc([C@@H]3[C@@H](CO)N4C(=O)CN(C(=O)C5CCC5)C[C@H]34)cc2)cc1	-
COc1ccccc1-c1ccc([C@H]2[C@@H](C#N)N(C(=O)C3CC3)[C@@H]2CO)cc1	-3.17
O=S(=O)(c1ccccc1)N1C[C@@H]2N[C@H](C1)C2c1ccc(-c2ccc(F)cc2)cc1 (stereo not given in full)	-
COC(=O)c1ccc(CN2CC(=O)N3[C@H](CO)[C@H](c4ccc(-c5ccccc5)cc4)[C@@H]3C2)cc1	-
CC(=O)N(C)C[C@H]1[C@@H](c2ccc(-c3cccnc3)cc2)[C@@H](CO)N1C(=O)C1CC1	-
O=C(NC[C@@H]1N[C@@H](CO)[C@H]1c1ccccc1)C1CCCC1	-
C/C=C/c1ccc([C@@H]2[C@H](C#N)N(C(=O)Cc3ccccn3)[C@H]2CO)cc1	-
O=C(c1cccnc1)N1CC(=O)N2[C@@H](CO)[C@@H](c3ccc(-c4cccnc4)cc3)[C@@H]2C1	-
O=C1CN(Cc2ccc(F)cc2)C[C@H]2[C@@H](c3ccc(-c4cccnc4)cc3)[C@H](CO)N12	-
Cc1ccccc1-c1ccc([C@H]2[C@H](CO)N3CCCCN(C(=O)c4cccnc4)C[C@@H]23)cc1	-3.87
CCC(=O)Nc1ccc2c(c1)C(=O)N(C)C[C@@H](OC)[C@@H](C)CN(Cc1nccs1)[C@@H](C)CO2	-
CCCNC(=O)N1[C@H](CO)[C@@H](c2ccccc2-c2ccccc2F)[C@@H]1C#N	-
CCC(=O)N1[C@H](C#N)[C@H](c2ccccc2-c2ccccc2)[C@@H]1CO	-
CN(C)C(=O)c1ccc(-c2ccc([C@@H]3[C@H](C#N)N(C(=O)C4CCCC4)[C@H]3CO)cc2)cc1	-
SMILES	IDE exosite FP
O=C(c1cnccn1)N1CC(=O)N2[C@H](C1)[C@@H](c1ccc(C#CCc3ccccc3)cc1)[C@@H]2CO	-
COc1ccc(C#Cc2ccc([C@@H]3[C@@H](CO)N4CCCCN(Cc5ccncc5)C[C@H]34)cc2)cc1	-
OC[C@@H]1[C@@H](c2ccc(/C=C/c3ccccc3)cc2)[C@@H]2CN(Cc3cccnc3)CCCCN12	-
CN1CCN(C(=O)C[C@@H]2CC[C@@H]3[C@H](COC[C@H](O)CN3Cc3cccc(-c4ccncc4)c3)O2)CC1	-
OC[C@@H]1[C@@H](c2ccc(/C=C/c3ccccc3)cc2)[C@@H]2CN(Cc3ccncc3)CCCCN12	-5
OC[C@H]1[C@H](c2ccc(/C=C/c3ccccc3)cc2)[C@H]2CN(Cc3cccnc3)CCCCN21	-
COc1cccc(-c2ccc([C@H]3[C@H](CO)N4CCCCN(C(=O)NC(C)C)C[C@@H]34)cc2)c1	-12
COCC#Cc1ccc([C@@H]2[C@H]3CN(C(=O)C4CCC4)CC(=O)N3[C@H]2CO)cc1	-
COCC(=O)N1CCCCN2[C@H](CO)[C@@H](c3ccc(-c4ccccc4)cc3)[C@H]2C1	-
O=C(Nc1ccc(Cl)cc1)N1C[C@H]2[C@@H](c3ccccc31)[C@@H](CO)N2CC1CCCCC1	-
CCS(=O)(=O)N1CCCCN2[C@H](CO)[C@@H](c3ccc(-c4ccccc4C)cc3)[C@H]2C1	-
CC(=O)NC[C@H]1[C@H](c2ccc(-c3ccccc3F)cc2)[C@H](CO)N1C(C)=O	-
Cc1ccccc1-c1ccc([C@@H]2[C@H]3CN(C(=O)c4cccnc4)CCCCN3[C@H]2CO)cc1	-7.3
Cc1ccccc1-c1ccccc1[C@H]1[C@@H](C#N)N(C(=O)c2cccc(F)c2)[C@H]1CO	-
CC(=O)N1CC(=O)N2[C@H](C1)[C@H](c1ccc(-c3ccncc3)cc1)[C@@H]2CO	-
CN(C)C(=O)c1cccc(-c2ccc([C@H]3[C@@H](CO)N4C(=O)CN(C(=O)Cc5ccccc5)C[C@@H]34)cc2)c1	-
COCC(=O)Nc1ccc2c(c1)C(=O)N(C)[C@@H]1CC[C@H](CC(=O)NCCCN(C)C)O[C@H]1CO2	-3.3
O=C(C[C@@H]1CC[C@H]2[C@@H](COC[C@H](O)CN2S(=O)(=O)c2ccc(F)cc2)O1)NCCN1CCCCC1	-
Cc1ccccc1-c1ccc([C@H]2[C@@H](CO)N3C(=O)CN(C(=O)Nc4ccc(F)cc4)C[C@@H]23)cc1	-10
O=C(NC1CCCC1)N1CC(=O)N2[C@H](CO)[C@H](c3ccc(C4=CCCCC4)cc3)[C@@H]2C1	-
CCN(C[C@@H]1N[C@@H](CO)[C@@H]1c1ccc(C2=CCCC2)cc1)C(=O)c1ccncc1	-
COCC(=O)N1CC(=O)N2[C@H](C1)[C@H](c1ccc(-c3ccncc3)cc1)[C@@H]2CO	-
O=C(Cc1ccccc1)N1CC(=O)N2[C@H](C1)[C@H](c1ccc(-c3cccc(F)c3)cc1)[C@@H]2CO	-
O=C(NC1CCCC1)N1CCCCN2[C@H](CO)[C@@H](c3ccc(-c4cncnc4)cc3)[C@@H]2C1	-
Cc1ccccc1-c1ccc([C@H]2[C@H](CO)N3C(=O)CN(C(=O)NC4CCCC4)C[C@@H]23)cc1	-20.8
SMILES	IDE exosite FP
Cc1ccc(-c2ccc([C@@H]3[C@H]4CN(C(=O)c5ccc(F)cc5)CCCCN4[C@H]3CO)cc2)cc1	-
CCS(=O)(=O)N1[C@H](C#N)[C@H](c2ccc(C#Cc3ccccc3F)cc2)[C@@H]1CO	-
OC[C@@H]1[C@@H](c2ccccc2)C2(CN(Cc3cc(F)ccc3F)C2)N1CC1CCCC1	-
CCS(=O)(=O)N1[C@H](CO)[C@H](c2ccccc2)[C@@H]1CN(C)Cc1ccccn1	-
C[C@@H]1CCn2cc(nn2)COC[C@@H](Cc2ccccc2)NC1=O	-
CN(C)CC(=O)N[C@@H]1CC[C@H](CCNC(=O)C2CCC2)O[C@@H]1CO	-
Cc1ccccc1-c1ccc([C@H]2[C@H]3CN(C(=O)c4cccnc4)CC(=O)N3[C@H]2CO)cc1	-
COc1cccc(S(=O)(=O)N2CC[C@@H]3[C@@H](CO)Nc4ccc(C#Cc5cccnc5)cc4[C@@H]32)c1	-
COc1cccc(S(=O)(=O)Nc2ccc3c(c2)C(=O)N(C)C[C@@H](OC)[C@H](C)CN(Cc2ccccc2F)[C@H](C)CO3)c1	-

From PubChem
